Experiment [1] concerns the target T1, Serine/threonine-protein kinase D2 (Homo sapiens) (UniProt Q9BZL6).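 Also: mean value of PRKD2 inhibition, from the GSK PKIS screening panel.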
T1 sequence (whole entry): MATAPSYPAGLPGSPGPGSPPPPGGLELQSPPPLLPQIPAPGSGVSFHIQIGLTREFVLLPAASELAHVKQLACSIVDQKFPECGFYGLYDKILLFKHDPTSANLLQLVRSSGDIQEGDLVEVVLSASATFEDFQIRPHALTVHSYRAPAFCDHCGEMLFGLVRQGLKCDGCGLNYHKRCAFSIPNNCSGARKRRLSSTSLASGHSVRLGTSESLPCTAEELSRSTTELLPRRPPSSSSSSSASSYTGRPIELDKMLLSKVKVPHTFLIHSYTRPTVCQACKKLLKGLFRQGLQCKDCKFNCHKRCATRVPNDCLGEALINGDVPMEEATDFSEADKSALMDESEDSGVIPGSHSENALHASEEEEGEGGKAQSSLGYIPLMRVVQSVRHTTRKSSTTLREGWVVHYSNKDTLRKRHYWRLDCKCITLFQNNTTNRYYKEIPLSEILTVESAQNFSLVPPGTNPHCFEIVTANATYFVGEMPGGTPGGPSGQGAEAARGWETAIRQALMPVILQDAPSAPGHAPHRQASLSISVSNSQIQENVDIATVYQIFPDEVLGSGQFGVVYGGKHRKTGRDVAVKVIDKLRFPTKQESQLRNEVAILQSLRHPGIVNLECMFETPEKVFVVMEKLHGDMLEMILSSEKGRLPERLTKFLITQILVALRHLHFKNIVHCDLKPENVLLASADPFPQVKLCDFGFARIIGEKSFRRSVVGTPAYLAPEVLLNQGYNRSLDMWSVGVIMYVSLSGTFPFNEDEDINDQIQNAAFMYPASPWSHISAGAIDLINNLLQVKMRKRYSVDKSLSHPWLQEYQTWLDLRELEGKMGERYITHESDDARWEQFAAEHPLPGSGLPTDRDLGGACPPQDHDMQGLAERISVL
The following applies: at 1 µM.

For experiment [2], the target named is T2, Serine/threonine-protein kinase D3 (Homo sapiens) (UniProt O94806).
T2 sequence (whole entry): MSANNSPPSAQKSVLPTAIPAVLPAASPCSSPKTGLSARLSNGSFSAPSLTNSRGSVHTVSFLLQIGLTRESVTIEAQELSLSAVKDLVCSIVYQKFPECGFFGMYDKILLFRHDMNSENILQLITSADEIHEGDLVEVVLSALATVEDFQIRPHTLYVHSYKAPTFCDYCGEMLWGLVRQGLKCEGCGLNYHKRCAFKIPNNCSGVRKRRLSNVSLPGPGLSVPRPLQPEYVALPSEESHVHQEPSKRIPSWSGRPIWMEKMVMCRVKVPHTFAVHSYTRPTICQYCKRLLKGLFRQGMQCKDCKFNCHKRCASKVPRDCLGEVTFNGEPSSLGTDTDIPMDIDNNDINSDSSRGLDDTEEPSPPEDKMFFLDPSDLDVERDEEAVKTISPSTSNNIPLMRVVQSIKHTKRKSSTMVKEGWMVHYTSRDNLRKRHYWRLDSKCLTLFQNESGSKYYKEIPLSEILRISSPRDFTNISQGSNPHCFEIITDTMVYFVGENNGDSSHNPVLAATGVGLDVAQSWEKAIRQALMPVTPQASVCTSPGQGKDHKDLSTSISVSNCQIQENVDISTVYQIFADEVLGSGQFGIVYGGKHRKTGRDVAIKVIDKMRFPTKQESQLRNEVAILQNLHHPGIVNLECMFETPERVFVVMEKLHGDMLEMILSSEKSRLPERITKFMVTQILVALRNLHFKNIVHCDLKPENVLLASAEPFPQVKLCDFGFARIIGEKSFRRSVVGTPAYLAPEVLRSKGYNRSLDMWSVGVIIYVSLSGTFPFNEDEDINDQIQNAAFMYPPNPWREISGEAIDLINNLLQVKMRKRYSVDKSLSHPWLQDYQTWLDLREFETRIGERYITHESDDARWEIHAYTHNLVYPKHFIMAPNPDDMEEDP
The following applies: at 0.1 µM.

Experiment [3] has as its target T2, Serine/threonine-protein kinase D3 (Homo sapiens). The following applies: at 1 µM.
Experiment [4] deals with T3, cGMP-dependent protein kinase 1 (Homo sapiens) (UniProt Q13976).
T3 sequence (whole entry): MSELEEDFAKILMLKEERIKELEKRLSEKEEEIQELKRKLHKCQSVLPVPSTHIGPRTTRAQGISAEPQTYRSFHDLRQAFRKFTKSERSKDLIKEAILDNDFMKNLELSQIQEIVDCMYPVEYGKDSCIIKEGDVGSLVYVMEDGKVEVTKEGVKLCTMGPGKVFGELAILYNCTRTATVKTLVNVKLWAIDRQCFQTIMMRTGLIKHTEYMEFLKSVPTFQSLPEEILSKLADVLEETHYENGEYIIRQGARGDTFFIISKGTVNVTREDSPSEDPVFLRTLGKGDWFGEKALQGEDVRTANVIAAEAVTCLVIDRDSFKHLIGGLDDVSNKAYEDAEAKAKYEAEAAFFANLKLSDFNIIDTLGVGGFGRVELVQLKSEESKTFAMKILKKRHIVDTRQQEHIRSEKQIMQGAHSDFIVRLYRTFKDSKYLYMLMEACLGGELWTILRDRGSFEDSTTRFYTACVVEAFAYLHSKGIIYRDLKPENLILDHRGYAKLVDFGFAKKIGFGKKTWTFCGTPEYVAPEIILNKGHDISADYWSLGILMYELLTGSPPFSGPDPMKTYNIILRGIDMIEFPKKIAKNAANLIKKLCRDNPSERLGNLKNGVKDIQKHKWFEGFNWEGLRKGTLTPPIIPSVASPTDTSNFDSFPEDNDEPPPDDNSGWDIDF
The following applies: at 0.1 µM.

Experiment [5] deals with T3, cGMP-dependent protein kinase 1 (Homo sapiens). The following applies: at 1 µM.
Experiment [6] deals with T4, cGMP-dependent protein kinase 2 (Homo sapiens) (UniProt Q13237).
T4 sequence (whole entry): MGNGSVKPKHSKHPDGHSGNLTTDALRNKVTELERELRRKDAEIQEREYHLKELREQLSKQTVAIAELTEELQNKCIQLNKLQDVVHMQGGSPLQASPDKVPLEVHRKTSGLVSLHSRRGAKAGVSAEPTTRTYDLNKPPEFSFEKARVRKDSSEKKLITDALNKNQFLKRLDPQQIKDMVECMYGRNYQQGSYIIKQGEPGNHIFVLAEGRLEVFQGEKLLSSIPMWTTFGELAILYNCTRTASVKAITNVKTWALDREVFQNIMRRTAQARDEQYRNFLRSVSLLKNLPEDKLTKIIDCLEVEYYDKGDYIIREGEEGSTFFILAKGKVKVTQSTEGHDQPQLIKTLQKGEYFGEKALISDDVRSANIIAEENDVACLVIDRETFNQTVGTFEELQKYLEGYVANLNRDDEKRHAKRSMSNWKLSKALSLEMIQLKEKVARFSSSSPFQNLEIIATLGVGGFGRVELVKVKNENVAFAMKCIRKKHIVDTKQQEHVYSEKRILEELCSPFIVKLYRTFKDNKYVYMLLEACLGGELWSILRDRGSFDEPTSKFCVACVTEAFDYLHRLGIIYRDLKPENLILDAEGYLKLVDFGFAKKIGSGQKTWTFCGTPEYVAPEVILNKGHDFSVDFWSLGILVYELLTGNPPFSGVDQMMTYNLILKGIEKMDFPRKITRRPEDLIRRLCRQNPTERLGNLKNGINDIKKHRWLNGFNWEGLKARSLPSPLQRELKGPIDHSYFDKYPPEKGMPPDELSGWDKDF
The following applies: at 0.1 µM.

In experiment [7] the target is T4, cGMP-dependent protein kinase 2 (Homo sapiens). The conditions noted are these: at 1 µM.
For experiment [8], the target named is T5, cAMP-dependent protein kinase catalytic subunit PRKX (Homo sapiens) (UniProt P51817).
T5 sequence (whole entry): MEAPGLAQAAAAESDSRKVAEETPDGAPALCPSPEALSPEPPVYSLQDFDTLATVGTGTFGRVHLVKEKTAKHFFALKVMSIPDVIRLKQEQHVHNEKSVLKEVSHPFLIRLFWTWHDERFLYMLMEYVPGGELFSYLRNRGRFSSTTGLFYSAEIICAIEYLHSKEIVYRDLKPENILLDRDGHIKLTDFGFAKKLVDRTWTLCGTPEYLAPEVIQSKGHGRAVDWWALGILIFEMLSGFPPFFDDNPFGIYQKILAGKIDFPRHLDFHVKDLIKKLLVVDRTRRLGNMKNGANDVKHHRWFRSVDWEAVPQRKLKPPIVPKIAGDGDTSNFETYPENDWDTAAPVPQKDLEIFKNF
The following applies: at 0.1 µM.

In experiment [9] the target is T5, cAMP-dependent protein kinase catalytic subunit PRKX (Homo sapiens). The following applies: at 1 µM.
Experiment [10] concerns the target Rho-associated protein kinase 1 (Homo sapiens) (UniProt Q13464). The following applies: at 0.1 µM.
Experiment [11] has the same target. The following applies: at 1 µM.
In experiment [12] the target is Rho-associated protein kinase 2 (Homo sapiens) (UniProt O75116). The conditions noted are these: at 0.1 µM.
Sequence of Rho-associated protein kinase 2 (Homo sapiens) (O75116 whole entry, looked up): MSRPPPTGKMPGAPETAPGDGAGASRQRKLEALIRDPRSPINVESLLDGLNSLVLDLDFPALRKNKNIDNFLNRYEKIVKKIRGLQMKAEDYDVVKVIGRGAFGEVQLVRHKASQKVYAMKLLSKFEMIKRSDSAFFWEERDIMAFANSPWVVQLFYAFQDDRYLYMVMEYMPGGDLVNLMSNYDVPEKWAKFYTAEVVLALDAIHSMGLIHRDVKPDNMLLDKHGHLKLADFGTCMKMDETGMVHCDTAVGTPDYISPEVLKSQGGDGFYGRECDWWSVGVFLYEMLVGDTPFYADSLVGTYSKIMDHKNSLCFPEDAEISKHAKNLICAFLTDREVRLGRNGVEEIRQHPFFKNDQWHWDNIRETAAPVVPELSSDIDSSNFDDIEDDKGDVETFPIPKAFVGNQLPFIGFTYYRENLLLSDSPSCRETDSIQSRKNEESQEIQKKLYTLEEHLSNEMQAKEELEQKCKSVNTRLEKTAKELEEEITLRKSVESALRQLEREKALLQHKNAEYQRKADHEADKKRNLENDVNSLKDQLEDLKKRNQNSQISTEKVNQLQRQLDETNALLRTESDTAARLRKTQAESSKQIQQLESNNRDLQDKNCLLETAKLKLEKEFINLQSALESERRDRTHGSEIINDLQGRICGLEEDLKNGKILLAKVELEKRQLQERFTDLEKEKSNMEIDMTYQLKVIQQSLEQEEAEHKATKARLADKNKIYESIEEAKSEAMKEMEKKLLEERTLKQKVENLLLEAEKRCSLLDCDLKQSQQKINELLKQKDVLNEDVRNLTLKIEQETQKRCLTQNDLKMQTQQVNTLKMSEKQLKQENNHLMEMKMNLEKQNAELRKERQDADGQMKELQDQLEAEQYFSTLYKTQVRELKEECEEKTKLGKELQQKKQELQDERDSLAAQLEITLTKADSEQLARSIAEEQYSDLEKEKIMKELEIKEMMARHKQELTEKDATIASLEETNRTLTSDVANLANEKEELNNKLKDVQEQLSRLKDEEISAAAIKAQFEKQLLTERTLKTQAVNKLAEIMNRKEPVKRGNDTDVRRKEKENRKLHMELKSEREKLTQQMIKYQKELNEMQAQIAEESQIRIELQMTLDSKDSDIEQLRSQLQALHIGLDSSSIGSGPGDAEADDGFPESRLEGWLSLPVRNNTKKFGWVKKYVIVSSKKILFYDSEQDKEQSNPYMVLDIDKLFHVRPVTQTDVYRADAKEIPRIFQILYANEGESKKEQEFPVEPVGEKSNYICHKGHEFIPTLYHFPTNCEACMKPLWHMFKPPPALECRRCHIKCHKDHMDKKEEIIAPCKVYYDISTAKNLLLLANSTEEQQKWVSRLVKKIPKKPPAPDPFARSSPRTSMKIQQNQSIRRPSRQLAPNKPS
Experiment [13] has the same target. The conditions noted are these: at 1 µM.
The target of experiment [14] is Ribosomal protein S6 kinase alpha-1 (Homo sapiens) (UniProt Q15418). The following applies: at 0.1 µM.
Sequence of Ribosomal protein S6 kinase alpha-1 (Homo sapiens) (Q15418 whole entry): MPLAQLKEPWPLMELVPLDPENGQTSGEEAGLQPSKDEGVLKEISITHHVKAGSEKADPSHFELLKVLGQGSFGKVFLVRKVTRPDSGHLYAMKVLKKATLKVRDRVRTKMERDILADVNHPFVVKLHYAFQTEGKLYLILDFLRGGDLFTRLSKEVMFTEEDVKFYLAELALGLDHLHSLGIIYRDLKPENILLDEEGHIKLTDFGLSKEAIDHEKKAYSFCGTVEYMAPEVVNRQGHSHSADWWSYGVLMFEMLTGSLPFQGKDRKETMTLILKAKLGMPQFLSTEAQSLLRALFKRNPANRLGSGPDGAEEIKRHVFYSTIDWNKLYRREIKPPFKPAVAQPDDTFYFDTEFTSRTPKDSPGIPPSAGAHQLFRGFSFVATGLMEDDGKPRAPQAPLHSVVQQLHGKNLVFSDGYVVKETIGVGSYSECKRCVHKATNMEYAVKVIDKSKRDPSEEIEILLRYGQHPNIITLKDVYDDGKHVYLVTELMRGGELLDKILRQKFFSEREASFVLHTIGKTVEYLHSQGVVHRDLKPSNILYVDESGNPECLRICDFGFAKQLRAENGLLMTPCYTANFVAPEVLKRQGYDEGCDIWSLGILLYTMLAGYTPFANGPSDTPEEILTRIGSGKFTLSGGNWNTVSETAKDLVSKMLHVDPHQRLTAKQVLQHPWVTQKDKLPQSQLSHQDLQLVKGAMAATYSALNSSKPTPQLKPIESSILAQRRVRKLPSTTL
Experiment [15] shares this target. The following applies: at 1 µM.
The target in experiment [16] is Ribosomal protein S6 kinase alpha-3 (Homo sapiens) (UniProt P51812). The conditions noted are these: at 0.1 µM.
Sequence of Ribosomal protein S6 kinase alpha-3 (Homo sapiens) (P51812 whole entry): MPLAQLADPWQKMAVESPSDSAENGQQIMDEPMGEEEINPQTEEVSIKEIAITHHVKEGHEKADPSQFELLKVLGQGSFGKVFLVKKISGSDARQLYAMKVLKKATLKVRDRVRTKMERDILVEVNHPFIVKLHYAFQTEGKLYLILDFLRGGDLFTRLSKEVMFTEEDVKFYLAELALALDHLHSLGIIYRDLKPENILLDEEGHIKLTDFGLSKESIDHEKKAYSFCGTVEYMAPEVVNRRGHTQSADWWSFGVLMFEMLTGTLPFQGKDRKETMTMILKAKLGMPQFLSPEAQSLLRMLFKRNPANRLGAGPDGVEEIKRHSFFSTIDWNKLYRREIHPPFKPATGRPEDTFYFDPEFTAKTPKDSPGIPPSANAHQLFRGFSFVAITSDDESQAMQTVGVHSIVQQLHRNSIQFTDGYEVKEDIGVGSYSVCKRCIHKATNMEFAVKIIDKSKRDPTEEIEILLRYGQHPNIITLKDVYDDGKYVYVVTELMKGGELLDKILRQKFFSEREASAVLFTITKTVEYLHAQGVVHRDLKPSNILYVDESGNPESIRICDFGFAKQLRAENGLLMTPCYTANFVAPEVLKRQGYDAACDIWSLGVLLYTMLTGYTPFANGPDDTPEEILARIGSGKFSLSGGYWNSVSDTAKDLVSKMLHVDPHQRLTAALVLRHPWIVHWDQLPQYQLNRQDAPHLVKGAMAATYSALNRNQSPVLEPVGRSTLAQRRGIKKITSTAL
The target is the same in experiment [17]. The following applies: at 1 µM.
Experiment [18] has as its target Ribosomal protein S6 kinase alpha-2 (Homo sapiens) (UniProt Q15349). The following applies: at 0.1 µM.
For experiment [19] the target is unchanged. The conditions noted are these: at 1 µM.
Experiment [20] concerns the target Ribosomal protein S6 kinase alpha-6 (Homo sapiens) (UniProt Q9UK32). The following applies: at 0.1 µM.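 Also: reported value is the mean inhibition of RSK4, from the GSK PKIS kinase inhibitor screen.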

Sequence of Rho-associated protein kinase 1 (Homo sapiens) (Q13464 2-1354 limits assumed): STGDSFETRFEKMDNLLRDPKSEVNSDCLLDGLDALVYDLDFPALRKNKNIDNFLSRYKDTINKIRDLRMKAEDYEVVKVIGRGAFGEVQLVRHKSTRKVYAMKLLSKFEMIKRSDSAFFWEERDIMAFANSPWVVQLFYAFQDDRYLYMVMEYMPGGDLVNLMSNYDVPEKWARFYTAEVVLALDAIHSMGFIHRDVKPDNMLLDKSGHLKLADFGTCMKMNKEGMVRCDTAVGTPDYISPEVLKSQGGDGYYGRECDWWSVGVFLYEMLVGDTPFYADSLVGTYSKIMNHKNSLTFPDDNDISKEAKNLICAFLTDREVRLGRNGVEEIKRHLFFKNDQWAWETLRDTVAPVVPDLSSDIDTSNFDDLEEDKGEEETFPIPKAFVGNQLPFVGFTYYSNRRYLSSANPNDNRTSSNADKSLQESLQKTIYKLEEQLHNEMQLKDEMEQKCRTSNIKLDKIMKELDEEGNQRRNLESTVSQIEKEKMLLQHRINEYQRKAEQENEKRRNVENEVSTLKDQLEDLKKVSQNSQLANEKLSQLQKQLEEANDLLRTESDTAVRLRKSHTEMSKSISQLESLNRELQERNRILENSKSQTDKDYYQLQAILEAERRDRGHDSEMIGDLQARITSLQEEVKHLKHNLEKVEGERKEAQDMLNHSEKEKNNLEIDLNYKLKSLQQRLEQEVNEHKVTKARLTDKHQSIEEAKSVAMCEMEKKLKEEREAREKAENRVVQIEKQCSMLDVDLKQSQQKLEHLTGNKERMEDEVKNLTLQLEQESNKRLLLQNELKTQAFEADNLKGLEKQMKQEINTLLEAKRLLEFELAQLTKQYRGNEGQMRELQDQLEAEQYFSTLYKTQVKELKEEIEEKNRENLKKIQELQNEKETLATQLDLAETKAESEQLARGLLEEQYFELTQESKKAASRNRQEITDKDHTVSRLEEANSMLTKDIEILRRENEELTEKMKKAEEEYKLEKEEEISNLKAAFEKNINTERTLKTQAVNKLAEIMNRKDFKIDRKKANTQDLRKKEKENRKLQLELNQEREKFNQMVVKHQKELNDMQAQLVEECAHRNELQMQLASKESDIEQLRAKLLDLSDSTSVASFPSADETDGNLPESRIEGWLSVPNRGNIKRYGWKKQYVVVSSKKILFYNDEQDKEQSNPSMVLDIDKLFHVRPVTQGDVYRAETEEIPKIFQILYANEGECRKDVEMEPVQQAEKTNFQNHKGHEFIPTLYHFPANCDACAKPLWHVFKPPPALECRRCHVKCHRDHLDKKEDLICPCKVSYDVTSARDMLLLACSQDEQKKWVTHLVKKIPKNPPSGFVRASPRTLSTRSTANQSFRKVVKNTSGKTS
Sequence of Ribosomal protein S6 kinase alpha-2 (Homo sapiens) (Q15349 whole entry): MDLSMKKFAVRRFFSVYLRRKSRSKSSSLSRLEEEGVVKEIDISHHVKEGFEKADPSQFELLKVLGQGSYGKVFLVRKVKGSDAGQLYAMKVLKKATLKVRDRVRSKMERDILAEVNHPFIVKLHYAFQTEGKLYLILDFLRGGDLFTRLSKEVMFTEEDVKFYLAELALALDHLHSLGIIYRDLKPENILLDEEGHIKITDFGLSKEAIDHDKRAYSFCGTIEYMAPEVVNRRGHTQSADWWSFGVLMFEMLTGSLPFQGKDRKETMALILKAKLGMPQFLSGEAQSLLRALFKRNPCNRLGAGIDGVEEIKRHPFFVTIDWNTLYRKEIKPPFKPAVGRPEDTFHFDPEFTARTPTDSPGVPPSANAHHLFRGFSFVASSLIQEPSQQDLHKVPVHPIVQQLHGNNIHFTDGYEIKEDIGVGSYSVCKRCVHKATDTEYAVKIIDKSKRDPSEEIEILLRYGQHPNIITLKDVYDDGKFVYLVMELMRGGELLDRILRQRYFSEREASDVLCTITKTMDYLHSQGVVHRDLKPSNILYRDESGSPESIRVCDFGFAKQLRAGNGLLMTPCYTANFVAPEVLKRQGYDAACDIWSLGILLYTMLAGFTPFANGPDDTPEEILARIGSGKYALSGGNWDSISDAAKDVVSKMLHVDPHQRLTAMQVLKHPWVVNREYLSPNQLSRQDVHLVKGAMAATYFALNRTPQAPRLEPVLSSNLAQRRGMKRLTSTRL

As usually defined, the inhibition is the drop in the measured response relative to a control, in per cent. For the compound `CS(=O)(=O)CCNCc1nc(-c2ccc3ncnc(Nc4ccc(F)c(Cl)c4)c3c2)cs1`, the inhibition is 2.87% in experiment [1]; 1.23% in experiment [2]; 1.58% in experiment [3]; 1.73% in experiment [4]; 3.32% in experiment [5]; 0.95% in [6]. The inhibition in [7] is 2.67%; in [8] it was 0.91%; in experiment [9], 1.76%; in experiment [10], 1.23%; in [11], 2.92%; in [12], 2.45%. Moreover, the inhibition in experiment [13] was 5.8%; in experiment [14] it was 1.4%; in experiment [15], 3.63%; in experiment [16] it was 1.07%; in experiment [17] it was 2.43%; in experiment [18] it was -0.57%. In addition, the inhibition in [19] turned out to be 0.84%; in experiment [20] it was 0.69%.
`COc1ccc2cc(-c3c(-c4ccncc4)nc(-c4ccc([S+](C)[O-])cc4)n3C)ccc2c1` (stereo not given): the inhibition amounted to 4.99% in experiment [1]; 3.54% in [2]; 4.91% in [3]; 1.31% in experiment [4]; 4.18% in [5]; 2.83% in experiment [6]. The inhibition was 4.08% in [7]; 1.36% in experiment [8]; -0.32% in [9]; 0.49% in experiment [10]; 0.63% in experiment [11]; 2.12% in experiment [12]. In addition, the inhibition in experiment [13] is -0.11%; in [14], 0.79%; in [15], 0.09%; in [16], 1.33%; in experiment [17] it was 0.81%; in [18], 2.14%. In addition, the inhibition in experiment [19] is 3.12%; in experiment [20], 0.84%.
Consider `CC1=C(C(=O)Nc2ccc3[nH]ncc3c2)C(c2ccc(Cl)c(Cl)c2)CC(=O)N1` (stereo not given), for which the inhibition in [1] came out at 5.98%; in experiment [2], 1.11%; in [3] it was 9.26%; in [4] it was 10.1%; in experiment [5], 50%; in [6], 5.19%. Moreover, the inhibition is 34.7% in experiment [7]; 14.8% in [8]; 59.2% in [9]; 68.6% in experiment [10]; 91.8% in experiment [11]; 71.2% in experiment [12]. The inhibition in [13] worked out at 89.9%; in experiment [14], 3.44%; in experiment [15], 23.6%; in experiment [16], 1.88%; in experiment [17], 18.9%; in experiment [18], 0.64%. Moreover, the results for the inhibition in [19] and in experiment [20] were 13.2% and 0.12%, respectively.
